Records with an inconclusive call do not appear. Calls of active or inactive are those of the source. The calls were made as follows: active = hit-call score of the fitted dose curve at least 0.9, where 1 is the maximum; inconclusive = response in the unintended direction; inactive = score below 0.9.
How the values were obtained:
[1] = biological target: human Vascular Endothelial Growth Factor Receptor 2 (VEGFR2), KDR (gene 3791) (UniProt P35968); assay: NVS_ENZ_hVEGFR2: NovaScreen (NVS) Enzymatic Assay for human Vascular Endothelial Growth Factor Receptor 2 (VEGFR2) (AID 2283230)
Method in brief: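 Cell-free recombinant VEGFR2 kinase, fluorescent substrate with electrophoretic mobility-shift separation; read 1 h after dosing. Screened at 25 uM in duplicate, hits to concentration-response up to 50 uM; loss-of-signal versus DMSO.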

[2] = biological target: sheep Cyclooxygenase-1 (Cox1), PTGS1 (gene 443551) (UniProt P05979); assay: NVS_ENZ_oCOX1: NovaScreen (NVS) Enzymatic Assay for sheep Cyclooxygenase-1 (Cox1) (AID 2283239);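 also: actives reduce cyclooxygenase activity so potencies are for inhibitors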
Method in brief: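 Colorimetric enzyme readout using sheep seminal-vesicle cyclooxygenase-1, measured 0.66 h post-dosing. Single-concentration duplicates at 25 uM first, then concentration series for actives, with DMSO as baseline and plate controls.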

[3] = biological target: Adenosine receptor A1 (Bos taurus) (UniProt P28190); assay: NVS_GPCR_bAdoR_NonSelective: NovaScreen (NVS) G Protein-Coupled Receptor Assay for bovine Adenosine Receptor (AdoR), Non-selective Binding (AID 2283244)
Method in brief: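 Cell-free binding with membranes from bovine striatum: radioligand displaced by test chemical, read after 1 h by filtration and scintillation. Single-point 25 uM duplicate primary, 50 uM top concentration in follow-up curves, DMSO baseline.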

[4] = biological target: human Serotonin, 5-Hydroxytryptamine Receptor 5A (5HT5A), HTR5A (gene 3361) (UniProt P47898); assay: NVS_GPCR_h5HT5A: NovaScreen (NVS) G Protein-Coupled Receptor Assay for human Serotonin, 5-Hydroxytryptamine Receptor 5A (5HT5A) (AID 2283251)
Method in brief: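 Membranes from HEK293 cells, radioligand binding read by filtration and scintillation after 1 h. Single-concentration duplicate testing at 25 uM, then concentration-response for actives; positive-direction fitting relative to DMSO.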

[5] = biological target: human Serotonin, 5-Hydroxytryptamine Receptor 6 (5HT6), HTR6 (gene 3362) (UniProt P50406); assay: NVS_GPCR_h5HT6: NovaScreen (NVS) G Protein-Coupled Receptor Assay for human Serotonin, 5-Hydroxytryptamine Receptor 6 (5HT6) (AID 2283253)
Method in brief: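 Filter scintillation counting of radioligand displacement from HEK293-expressed 5HT6, 1 hour post-dose, with loss of signal relative to DMSO. Single 25 uM duplicates first, with concentration series for confirmation.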

[6] = biological target: human Serotonin, 5-Hydroxytryptamine Receptor 7 (5HT7), HTR7 (gene 3363) (UniProt P34969); assay: NVS_GPCR_h5HT7: NovaScreen (NVS) G Protein-Coupled Receptor Assay for human Serotonin, 5-Hydroxytryptamine Receptor 7 (5HT7) (AID 2283255);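 also: hits reduce specific radioligand binding relative to DMSO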
Method in brief: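 Filter-bound radioactivity counted after 1 h, with loss of specific radioligand binding fitted against DMSO. Membrane protein came from CHO cells expressing human 5HT7. Chemicals were tested first at 25 uM in duplicate, then in concentration series if active.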

[7] = biological target: human Adenosine A2a Receptor (AdoRA2a), ADORA2A (gene 135) (UniProt P29274); assay: NVS_GPCR_hAdoRA2a: NovaScreen (NVS) G Protein-Coupled Receptor Assay for human Adenosine A2a Receptor (AdoRA2a) (AID 2283256)
Method in brief: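 Compounds screened in duplicate at 25 uM, with actives followed up in concentration series, for displacement of a radioligand from HEK293-derived receptor protein. Bound counts read by filter scintillation at 1.5 hours, DMSO as baseline.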

[8] = biological target: rat Constitutive Nitric Oxide Synthase (CNOS), Nos1 (gene 24598) (UniProt P29476); assay: NVS_ENZ_rCNOS: NovaScreen (NVS) Enzymatic Assay for rat Constitutive Nitric Oxide Synthase (CNOS) (AID 2283236)
Method in brief: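 Single 25 uM duplicate screen, then concentration series to 50 uM for chemicals meeting threshold. Rat brain membrane-derived CNOS activity detected radiometrically by filtration and scintillation counting, 1 h after compound addition; DMSO as baseline.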

[9] = biological target: human Vascular Endothelial Growth Factor Receptor 3 (VEGFR3), FLT4 (gene 2324) (UniProt P35916); assay: NVS_ENZ_hVEGFR3: NovaScreen (NVS) Enzymatic Assay for human Vascular Endothelial Growth Factor Receptor 3 (VEGFR3) (AID 2283229)
Method in brief: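 Chemicals first run in duplicate at 25 uM, with actives re-tested in concentration series to a top of 50 uM. Recombinant VEGFR3 activity measured after 1 h via fluorescence with mobility-shift product separation; inhibition fitted relative to DMSO.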

[10] = biological target: sheep Cyclooxygenase-2 (Cox2), PTGS2 (gene 443460) (UniProt P79208); assay: NVS_ENZ_oCOX2: NovaScreen (NVS) Enzymatic Assay for sheep Cyclooxygenase-2 (Cox2) (AID 2283231)
Method in brief: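 Enzyme from ovine placenta, cell-free; colorimetric absorbance read 0.66 hour after dosing, loss of signal vs DMSO. Screened in duplicate at 25 uM, then concentration-response up to 50 uM.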

[11] = biological target: human Serotonin, 5-Hydroxytryptamine Receptor 2A (5HT2A), HTR2A (gene 3356) (UniProt P28223); assay: NVS_GPCR_h5HT2A: NovaScreen (NVS) G Protein-Coupled Receptor Assay for human Serotonin, 5-Hydroxytryptamine Receptor 2A (5HT2A) (AID 2283249)
Method in brief: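 Radioligand displacement on human cortex tissue extract, counted by filtration and scintillation 1.5 h post-dosing. Initial single-concentration screen at 25 uM in duplicate, concentration series in follow-up; DMSO as baseline.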

[12] = biological target: guinea pig Opioid, Kappa 1 Receptor (OpiateK), OPRK1 (gene 100135587) (UniProt P41144); assay: NVS_GPCR_gOpiateK: NovaScreen (NVS) G Protein-Coupled Receptor Assay for guinea pig Opioid, Kappa 1 Receptor (OpiateK) (AID 2283252);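 also: radioligand displacement from kappa opioid receptor in guinea pig cerebellar membranes; active means reduced radioligand binding relative to DMSO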
Method in brief: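 Cell-free tissue prep: guinea pig cerebellar membranes, radioligand displacement, 2 h incubation. Readout: filtration plus scintillation counting. Primary single-point 25 uM duplicate; actives retested in concentration series; DMSO negative control.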

[13] = tested on: guinea pig Leukotriene B4 Receptor (LTB4), gene 100379538; assay: NVS_GPCR_gLTB4: NovaScreen (NVS) G Protein-Coupled Receptor Assay for guinea pig Leukotriene B4 Receptor (LTB4) (AID 2283247)
Method in brief: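 Membranes from guinea pig spleen incubated 2 h with radioligand and compound; bound counts measured by filtration and scintillation. Screened first at 25 uM in duplicate, then actives titrated to a 50 uM top concentration relative to DMSO.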

[14] = biological target: guinea pig Leukotriene D4 Receptor (LTD4), CYSLTR1 (gene 100135514) (UniProt Q2NNR5); assay: NVS_GPCR_gLTD4: NovaScreen (NVS) G Protein-Coupled Receptor Assay for guinea pig Leukotriene D4 Receptor (LTD4) (AID 2283248)
Method in brief: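 Guinea pig lung membrane preparation; bound radioligand measured by filter scintillation after 1 h, loss of signal versus DMSO marking displacement. Compounds tested at 25 uM in duplicate, hits retested to max 50 uM.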

[15] = tested on: bovine Angiotensin II Receptor Type 2 (AT2), gene 407157; assay: NVS_GPCR_bAT2: NovaScreen (NVS) G Protein-Coupled Receptor Assay for bovine Angiotensin II Receptor Type 2 (AT2) (AID 2283240)
Method in brief: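 Radioligand displacement on bovine cerebellar membranes, 1 hour incubation, filter-based scintillation counting; loss of signal vs DMSO. Duplicate single-point screen at 25 uM, then concentration-response to 50 uM maximum.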

[16] = tested on: bovine Histamine 1 Receptor (H1), gene 281231; assay: NVS_GPCR_bH1: NovaScreen (NVS) G Protein-Coupled Receptor Assay for bovine Histamine 1 Receptor (H1) (AID 2283246)
Method in brief: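 Hits from a 25 uM duplicate primary screen were retested in concentration series (top 50 uM); binding measured as scintillation-counted displacement of radioligand from bovine cerebellar membranes after 1 h, normalised to DMSO.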

[17] = NVS_GPCR_bNPY_NonSelective: NovaScreen (NVS) G Protein-Coupled Receptor Assay for bovine Neuropeptide Y (NPY) Receptor, Non-selective Binding (AID 2283245)
Method in brief: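 Displacement of radioligand from bovine hippocampal membrane receptors, read by filtration and scintillation counting after 1 hour. Concentration-response to a top of 50 uM followed a 25 uM duplicate primary screen. Loss of signal versus DMSO.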

[18] = biological target: bovine Dopamine Receptor (DR), Non-selective Binding, DRD1 (gene 281125) (UniProt Q95136); assay: NVS_GPCR_bDR_NonSelective: NovaScreen (NVS) G Protein-Coupled Receptor Assay for bovine Dopamine Receptor (DR), Non-selective Binding (AID 2283241)
Method in brief: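 Filter-based radioligand binding with bovine striatal membrane, incubated 1 h; DMSO as negative baseline. Initial duplicate single-point test at 25 uM preceded concentration series for actives.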

[19] = tested on: guinea pig Muscarinic, Peripheral (Mperiperal) Receptor, Non-selective Binding, gene 100379235; assay: NVS_GPCR_gMPeripheral_NonSelective: NovaScreen (NVS) G Protein-Coupled Receptor Assay for guinea pig Muscarinic, Peripheral (Mperiperal) Receptor, Non-selective Binding (AID 2283250)
Method in brief: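 Screened in duplicate at 25 uM, hits retested in concentration series to 50 uM max, using bladder membrane radioligand displacement from guinea pig. Filtration and scintillation counting 1 h post-dose, fitted relative to DMSO.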

Chain of sheep Cyclooxygenase-2 (Cox2), PTGS2 (gene 443460) (P79208 whole entry, looked up): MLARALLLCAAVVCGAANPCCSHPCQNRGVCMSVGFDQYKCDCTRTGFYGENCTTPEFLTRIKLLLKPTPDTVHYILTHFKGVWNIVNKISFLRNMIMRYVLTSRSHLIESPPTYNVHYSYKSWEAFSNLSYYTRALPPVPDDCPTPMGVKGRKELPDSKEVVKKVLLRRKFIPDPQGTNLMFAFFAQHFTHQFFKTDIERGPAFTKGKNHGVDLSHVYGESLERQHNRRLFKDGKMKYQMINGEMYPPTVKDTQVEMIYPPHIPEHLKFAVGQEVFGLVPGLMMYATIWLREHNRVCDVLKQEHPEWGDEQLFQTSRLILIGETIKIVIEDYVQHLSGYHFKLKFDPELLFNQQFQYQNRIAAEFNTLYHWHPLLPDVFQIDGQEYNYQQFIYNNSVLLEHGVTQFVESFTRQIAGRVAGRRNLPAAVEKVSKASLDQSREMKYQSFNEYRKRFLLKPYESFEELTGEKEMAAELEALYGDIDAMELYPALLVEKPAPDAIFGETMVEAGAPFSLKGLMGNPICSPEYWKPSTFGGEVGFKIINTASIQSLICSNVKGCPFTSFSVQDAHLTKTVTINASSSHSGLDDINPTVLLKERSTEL
Chain of guinea pig Opioid, Kappa 1 Receptor (OpiateK), OPRK1 (gene 100135587) (P41144 whole entry, looked up): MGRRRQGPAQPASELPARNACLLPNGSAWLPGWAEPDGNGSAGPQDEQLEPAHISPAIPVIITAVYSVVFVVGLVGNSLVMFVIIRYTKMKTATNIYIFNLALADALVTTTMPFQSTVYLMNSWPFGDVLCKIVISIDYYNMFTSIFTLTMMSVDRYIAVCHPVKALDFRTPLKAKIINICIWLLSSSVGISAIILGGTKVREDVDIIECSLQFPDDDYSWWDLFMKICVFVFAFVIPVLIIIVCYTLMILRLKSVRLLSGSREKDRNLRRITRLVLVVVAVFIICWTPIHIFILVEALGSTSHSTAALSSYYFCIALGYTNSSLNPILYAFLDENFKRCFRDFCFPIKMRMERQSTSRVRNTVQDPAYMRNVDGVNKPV
Chain of human Serotonin, 5-Hydroxytryptamine Receptor 5A (5HT5A), HTR5A (gene 3361) (P47898 whole entry, looked up): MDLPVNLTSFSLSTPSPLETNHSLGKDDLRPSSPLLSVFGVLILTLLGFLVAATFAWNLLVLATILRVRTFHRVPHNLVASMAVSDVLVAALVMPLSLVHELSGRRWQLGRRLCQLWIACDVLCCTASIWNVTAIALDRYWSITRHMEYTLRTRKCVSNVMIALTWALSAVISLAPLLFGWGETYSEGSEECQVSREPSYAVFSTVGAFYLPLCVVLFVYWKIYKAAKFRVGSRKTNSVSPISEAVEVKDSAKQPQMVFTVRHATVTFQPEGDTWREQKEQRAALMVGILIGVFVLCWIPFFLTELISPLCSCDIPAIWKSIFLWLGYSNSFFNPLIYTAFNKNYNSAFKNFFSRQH
Chain of human Serotonin, 5-Hydroxytryptamine Receptor 6 (5HT6), HTR6 (gene 3362) (P50406 whole entry, looked up): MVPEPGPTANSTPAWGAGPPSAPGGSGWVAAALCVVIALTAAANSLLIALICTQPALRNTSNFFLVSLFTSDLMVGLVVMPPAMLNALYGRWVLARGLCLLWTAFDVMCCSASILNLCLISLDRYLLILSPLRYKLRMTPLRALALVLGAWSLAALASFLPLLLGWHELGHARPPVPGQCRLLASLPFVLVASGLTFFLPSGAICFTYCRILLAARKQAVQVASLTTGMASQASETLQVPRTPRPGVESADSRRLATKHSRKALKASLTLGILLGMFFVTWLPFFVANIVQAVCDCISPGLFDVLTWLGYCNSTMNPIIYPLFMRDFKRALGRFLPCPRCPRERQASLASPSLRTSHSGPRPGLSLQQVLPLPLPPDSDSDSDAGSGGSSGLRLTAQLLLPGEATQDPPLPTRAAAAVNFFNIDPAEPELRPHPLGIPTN
Chain of sheep Cyclooxygenase-1 (Cox1), PTGS1 (gene 443551) (P05979 whole entry, looked up): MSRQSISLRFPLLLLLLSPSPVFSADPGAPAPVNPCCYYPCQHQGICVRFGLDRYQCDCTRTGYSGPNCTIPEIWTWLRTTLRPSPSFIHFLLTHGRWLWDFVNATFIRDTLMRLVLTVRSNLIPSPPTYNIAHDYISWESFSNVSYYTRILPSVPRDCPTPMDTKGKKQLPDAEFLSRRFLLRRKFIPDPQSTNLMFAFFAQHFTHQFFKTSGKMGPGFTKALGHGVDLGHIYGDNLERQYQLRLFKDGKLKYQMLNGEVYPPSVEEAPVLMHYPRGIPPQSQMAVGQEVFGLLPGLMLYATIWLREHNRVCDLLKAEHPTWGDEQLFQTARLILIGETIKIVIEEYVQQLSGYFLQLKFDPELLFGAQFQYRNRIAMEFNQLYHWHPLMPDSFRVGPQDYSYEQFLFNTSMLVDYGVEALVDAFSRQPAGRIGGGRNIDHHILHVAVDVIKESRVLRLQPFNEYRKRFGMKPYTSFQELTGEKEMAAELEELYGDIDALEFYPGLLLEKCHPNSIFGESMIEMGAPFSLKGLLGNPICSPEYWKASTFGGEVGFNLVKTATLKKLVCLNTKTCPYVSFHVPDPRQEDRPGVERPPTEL
Chain of human Serotonin, 5-Hydroxytryptamine Receptor 7 (5HT7), HTR7 (gene 3363) (P34969 whole entry, looked up): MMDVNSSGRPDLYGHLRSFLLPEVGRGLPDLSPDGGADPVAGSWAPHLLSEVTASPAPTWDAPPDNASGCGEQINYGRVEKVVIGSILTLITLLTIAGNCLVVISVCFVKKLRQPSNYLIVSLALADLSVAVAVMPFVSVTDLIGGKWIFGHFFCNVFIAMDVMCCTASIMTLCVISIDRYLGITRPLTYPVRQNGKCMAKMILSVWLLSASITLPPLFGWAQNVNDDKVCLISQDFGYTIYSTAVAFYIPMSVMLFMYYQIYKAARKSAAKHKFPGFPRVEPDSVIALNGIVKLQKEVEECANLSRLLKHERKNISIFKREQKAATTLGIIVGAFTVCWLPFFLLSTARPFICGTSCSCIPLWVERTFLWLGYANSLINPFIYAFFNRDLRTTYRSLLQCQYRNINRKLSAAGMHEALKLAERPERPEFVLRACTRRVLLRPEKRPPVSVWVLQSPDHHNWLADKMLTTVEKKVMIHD
Chain of human Vascular Endothelial Growth Factor Receptor 2 (VEGFR2), KDR (gene 3791) (P35968 whole entry, looked up): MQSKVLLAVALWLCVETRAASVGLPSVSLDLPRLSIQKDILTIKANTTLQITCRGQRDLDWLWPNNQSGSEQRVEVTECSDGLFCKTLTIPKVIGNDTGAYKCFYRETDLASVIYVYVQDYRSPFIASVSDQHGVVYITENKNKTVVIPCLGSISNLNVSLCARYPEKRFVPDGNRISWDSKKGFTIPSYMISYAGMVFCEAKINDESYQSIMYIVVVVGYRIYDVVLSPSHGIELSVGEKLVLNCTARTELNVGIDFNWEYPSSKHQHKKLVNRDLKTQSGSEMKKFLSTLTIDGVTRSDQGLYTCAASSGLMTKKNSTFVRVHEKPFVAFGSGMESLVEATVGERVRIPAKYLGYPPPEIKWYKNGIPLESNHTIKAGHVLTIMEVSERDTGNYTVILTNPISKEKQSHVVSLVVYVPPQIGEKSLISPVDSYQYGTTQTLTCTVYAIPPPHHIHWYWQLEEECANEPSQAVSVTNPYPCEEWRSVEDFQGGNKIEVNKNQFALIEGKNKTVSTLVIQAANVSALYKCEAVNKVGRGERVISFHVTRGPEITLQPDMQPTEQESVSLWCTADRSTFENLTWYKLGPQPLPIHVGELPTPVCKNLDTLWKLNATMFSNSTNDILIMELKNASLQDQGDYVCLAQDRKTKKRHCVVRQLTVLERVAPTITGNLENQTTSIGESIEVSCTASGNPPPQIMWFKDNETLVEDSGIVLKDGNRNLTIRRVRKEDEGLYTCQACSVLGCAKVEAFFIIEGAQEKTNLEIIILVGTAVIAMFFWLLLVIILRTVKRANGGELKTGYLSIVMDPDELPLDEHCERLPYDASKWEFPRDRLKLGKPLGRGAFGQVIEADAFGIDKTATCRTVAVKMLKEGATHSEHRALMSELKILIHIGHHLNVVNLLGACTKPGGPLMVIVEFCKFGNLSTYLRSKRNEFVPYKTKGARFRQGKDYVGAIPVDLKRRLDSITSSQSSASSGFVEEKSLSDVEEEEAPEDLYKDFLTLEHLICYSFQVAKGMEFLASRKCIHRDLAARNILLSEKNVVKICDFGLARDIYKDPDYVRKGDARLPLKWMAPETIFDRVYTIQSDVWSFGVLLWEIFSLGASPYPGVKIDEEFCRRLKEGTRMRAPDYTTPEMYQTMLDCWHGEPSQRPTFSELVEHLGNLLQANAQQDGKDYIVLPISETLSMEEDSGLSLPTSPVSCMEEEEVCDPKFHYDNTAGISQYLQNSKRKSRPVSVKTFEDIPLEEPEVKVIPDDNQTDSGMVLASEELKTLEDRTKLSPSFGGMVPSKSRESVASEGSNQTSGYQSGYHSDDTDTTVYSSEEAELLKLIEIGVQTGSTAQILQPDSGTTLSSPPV
Chain of human Adenosine A2a Receptor (AdoRA2a), ADORA2A (gene 135) (P29274 whole entry, looked up): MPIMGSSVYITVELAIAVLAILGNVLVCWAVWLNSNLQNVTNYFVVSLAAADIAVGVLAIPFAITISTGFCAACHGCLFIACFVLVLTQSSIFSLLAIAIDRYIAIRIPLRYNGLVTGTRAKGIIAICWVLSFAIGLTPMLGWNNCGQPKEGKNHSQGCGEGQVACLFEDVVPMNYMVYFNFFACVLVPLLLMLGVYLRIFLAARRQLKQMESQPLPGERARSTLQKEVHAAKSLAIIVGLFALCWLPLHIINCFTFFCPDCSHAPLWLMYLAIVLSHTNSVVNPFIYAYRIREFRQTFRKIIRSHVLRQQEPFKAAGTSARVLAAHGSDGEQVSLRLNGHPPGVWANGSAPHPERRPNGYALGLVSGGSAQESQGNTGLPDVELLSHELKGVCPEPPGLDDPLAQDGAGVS
Chain of guinea pig Leukotriene D4 Receptor (LTD4), CYSLTR1 (gene 100135514) (Q2NNR5 whole entry, looked up): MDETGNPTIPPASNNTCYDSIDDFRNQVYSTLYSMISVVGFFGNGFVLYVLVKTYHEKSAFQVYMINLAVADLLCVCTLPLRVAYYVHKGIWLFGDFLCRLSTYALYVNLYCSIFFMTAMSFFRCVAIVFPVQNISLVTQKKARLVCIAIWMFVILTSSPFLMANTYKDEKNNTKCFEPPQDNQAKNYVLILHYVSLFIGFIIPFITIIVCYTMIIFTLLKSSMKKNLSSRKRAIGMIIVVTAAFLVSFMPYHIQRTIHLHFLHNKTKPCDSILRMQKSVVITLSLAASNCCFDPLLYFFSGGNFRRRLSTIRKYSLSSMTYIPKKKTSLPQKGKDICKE

## OCCNCCO
[1]
  outcome: inactive

## C=CCc1cc(S(=O)(=O)c2ccc(O)c(CC=C)c2)ccc1O
[1]
  AC50: 21.2 µM (active)
[2]
  AC50: 1.07 µM (active)
[3]
  AC50: 16.7 µM (active)
[4]
  AC50: 25 µM (active)
[5]
  AC50: 0.0408 µM (active)
[6]
  AC50: 9.39 µM (active)
[7]
  AC50: 15.6 µM (active)

## CCCCCCCCCCCCCCO
[1]
  outcome: inactive
[8]
  AC50: 11.7 µM (active)

## OCCOCCOCCO
[9]
  outcome: inactive

## CCn1nc(C)c2c1C(=O)NCC(c1ccc(O)cc1)=N2
[10]
  outcome: inactive
[11]
  outcome: inactive
[12]
  outcome: inactive
[5]
  outcome: inactive
[6]
  AC50: 25 µM (active)
[7]
  AC50: 10.2 µM (active)

## O=C(NO)C1(NS(=O)(=O)c2ccc(Oc3ccc(F)cc3)cc2)CCOCC1
[9]
  outcome: inactive
[13]
  AC50: 7.03 µM (active)

## O=S(=O)(O)c1ccc(N=Nc2c(O)ccc3cc(S(=O)(=O)O)ccc23)cc1
[8]
  AC50: 25 µM (active)
[4]
  outcome: inactive
[12]
  outcome: inactive
[6]
  outcome: inactive
[7]
  AC50: 35 µM (active)

## OCc1ccccc1
[10]
  AC50: 12.3 µM (active)

## OC[C@H]1O[C@@H]2O[C@H]3[C@H](O)[C@@H](O)[C@@H](O[C@H]4[C@H](O)[C@@H](O)[C@@H](O[C@H]5[C@H](O)[C@@H](O)[C@@H](O[C@H]6[C@H](O)[C@@H](O)[C@@H](O[C@H]7[C@H](O)[C@@H](O)[C@@H](O[C@H]1[C@H](O)[C@H]2O)O[C@@H]7CO)O[C@@H]6CO)O[C@@H]5CO)O[C@@H]4CO)O[C@@H]3CO
[10]
  AC50: 3.51 µM (active)

## c1ccc2cc3ccccc3cc2c1
[5]
  outcome: inactive

## O=C(N[C@H](CO)[C@H](O)c1ccc([N+](=O)[O-])cc1)C(Cl)Cl
[2]
  outcome: inactive

## CC(C)c1nnc2ccc(-c3ocnc3-c3cc(F)ccc3F)cn12
[14]
  outcome: inactive

## CCCCCCCC/C=C\CCCCCCCC(=O)OC[C@@H](O)[C@H]1OC[C@H](O)[C@H]1O
[9]
  outcome: inactive
[1]
  AC50: 40.7 µM (active)
[15]
  outcome: inactive

## OCc1c[nH]c2ccccc12
[2]
  AC50: 25 µM (active)
[7]
  outcome: inactive

## NC(=O)N1c2ccccc2C=Cc2ccccc21
[16]
  outcome: inactive

## CC(C)C(=O)Nc1ccc([N+](=O)[O-])c(C(F)(F)F)c1
[17]
  outcome: inactive
[5]
  AC50: 4.5 µM (active)

## CCCCC(CC)C(=O)OCCOCCOCCOC(=O)C(CC)CCCC (centres undefined)
[9]
  outcome: inactive
[8]
  AC50: 5.94 µM (active)

## c1ccc(C(O[C@@H]2CCCN(CCc3ccc4c(c3)OCO4)C2)c2ccccc2)cc1
[15]
  outcome: inactive
[18]
  AC50: 10.6 µM (active)
[11]
  AC50: 10.1 µM (active)
[19]
  AC50: 0.0261 µM (active)
[4]
  AC50: 25 µM (active)
[12]
  AC50: 3.06 µM (active)
[5]
  AC50: 25 µM (active)
[6]
  AC50: 0.99 µM (active)

## O=c1[nH]cnc2c1ncn2[C@H]1CC[C@@H](CO)O1
[9]
  outcome: inactive

## OCC(CO)(CO)CO
[16]
  outcome: inactive

## Cc1ccc(S(=O)(=O)NC(=O)NN2CCCCCC2)cc1
[1]
  outcome: inactive

## CCCCCCCCN(C)C
[8]
  outcome: inactive
[19]
  outcome: inactive
[5]
  outcome: inactive
[6]
  AC50: 6.63 µM (active)

— PubChem BioAssay (EPA / NIEHS)
